In PubChem BioAssay (NCI) one finds growth data, which are given here for eight compounds.

About 83,000 compounds went through this panel and 20% of them were active in at least one assay; those are over-represented in the sample as a whole.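 Each cell line was grown in a 96-well plate and treated with one concentration of compound for 48 hours. Values below 10 were considered active.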 A number with no mark means an inactive call. Activity calls are given as the source filed them.

Common to all, as to experiment: NCI-60 one-dose screen, 48 h (100 = growth as untreated, 0 = no growth, -100 = all killed)
Conditions in all cases: 10 µM unless noted

In test [1] the test system is SK-MEL-2 melanoma.
In test [2] the test system is EKVX NSCLC.
Test [3] deals with SN12C renal.
Test [4] relates to UO-31 renal.
Test [5] concerns TK-10 renal.
Test [6] concerns ACHN renal.
The subject of test [7] is CAKI-1 renal.
Test [8] concerns A498 renal.
In test [9] the test system is CCRF-CEM leukemia.
The test system of test [10] is MOLT-4 leukemia.
The subject of test [11] is RPMI-8226 leukemia.
The test system of test [12] is OVCAR-8 ovarian.
The subject of test [13] is OVCAR-5 ovarian.
The test system of test [14] is OVCAR-4 ovarian.
Test [15] has as its system SK-OV-3 ovarian.
The test system of test [16] is OVCAR-3 ovarian.
Test [17] relates to HS 578T breast.
In test [18] the test system is NCI/ADR-RES ovarian.
The subject of test [19] is IGROV1 ovarian.

For the compound `CCOC(=O)c1ccc(N2NC(=O)/C(=C/c3ccc([N+](=O)[O-])o3)C2=O)cc1`, the growth in test [1] was 31.8%; in test [2], 111%; in test [3], 119%; in [4], 100%; in [5] it was 106%; in test [6], 104%. Further, the growth in test [7] is 108%; in [8], 109%; in [9], 89.3%; in test [10], 105%; in test [11] it was 90.7%; in test [12], 97.9%. For the same compound, the growth was 108% in test [13]; 110% in test [14]; 117% in test [15]; 88.7% in test [16]; 113% in test [17]; 111% in [18].

Turning to `CC(C)C(=O)Nc1n[nH]c2cc(-c3cccc(NS(=O)(=O)C4CC4)c3)ccc12`, the growth in [1] was 78%; in test [2] it was 71.7%; in test [3], 77.7%; in test [4], 56.7%; in test [5], 94.9%; in test [6], 70%. For the same compound, the growth in test [7] is 71.2%; in test [8], 100%; in [9] it was 72.4%; in test [10], 57.8%; in [11], 66.1%; in [12] it was 82.2%. Also, the growth in test [13] is 87.4%; in test [15], 62.3%; in test [19], 64.6%; in test [16], 57.8%; in test [17] it was 77.7%; in [18], 98.1%.

As for `NC(N)=NN=C(c1ccccc1)c1ccccc1`, the growth in test [1] was 39.3%; in test [2], 65.3%; in test [3], 51.3%; in test [4], 63.6%; in [5], 46.1%; in test [6], 48.1%. The growth in test [7] was 50.4%; in test [8], 34%; in test [9], 27.7%; in test [10], 31.8%; in [11], 25%; in test [12], 40%. Further, the growth is 79.3% in [13]; 5.22% (active) in [15]; 48.1% in test [19]; 21.3% in test [16]; 59.3% in test [18].

With `O=C1Nc2ccccc2/C1=C/c1cn(C(=O)c2c(Cl)cccc2Cl)c2ccccc12`, the growth in [1] was 39.9%; in test [2], 81.5%; in test [3] it was 56.1%; in test [4], 50.7%; in [5] it was 90.7%; in test [6], 43.6%. For the same compound, the growth is 18.7% in [7]; 52.5% in [8]; 70.5% in test [9]; 43.9% in test [10]; 51.8% in test [11]; 52.3% in test [12]. Also, the growth in test [13] is 85%; in test [15], 71.8%; in test [19] it was 25.8%; in test [16] it was 43%; in test [17] it was 64.7%; in [18], 57.7%.

For `Nc1n[nH]c(-c2cc(Cl)ccc2O)c1-c1ccccc1`, the growth is 75.9% in test [1]; 72.6% in [2]; 86.5% in test [3]; 61.9% in [4]; 106% in [5]; 61.3% in [6]. Further, the growth in [7] was 79.7%; in [8], 101%; in [9], 85.2%; in test [10] it was 72.7%; in test [11] it was 91.1%; in test [12] it was 91%. Moreover, the growth is 67.4% in test [13]; 86.3% in test [14]; 96.7% in test [15]; 96% in test [19]; 85.3% in test [17]; 79.3% in test [18].

Regarding `O=c1[nH]c2ccccc2n1C1CCN(CCOc2ccccc2)CC1`, the growth in [1] was 83.3%; in test [2] it was 99.7%; in test [3], 97.3%; in test [4] it was 64.6%; in test [5] it was 98.7%; in test [6] it was 90.9%. Further, the growth in test [7] is 98.8%; in test [8], 63.7%; in test [9], 74.3%; in test [10], 86.4%; in test [11] it was 41.5%; in test [12], 79%. Moreover, the growth in test [13] was 104%; in test [14] it was 66.7%; in [15], 91.8%; in test [16], 65.4%; in test [17], 54.6%; in test [18], 94.1%.

On to `COC(=O)c1ccc(CSc2nnc(-c3c(C)nc4ccc(C)cn34)o2)cc1`, for which the growth in test [1] was 105%; in test [2], 102%; in test [3], 99.2%; in test [4], 85.9%; in test [5] it was 113%; in test [6], 98.3%. Besides, the growth was 92.9% in [7]; 93.5% in [8]; 106% in [9]; 94.4% in test [10]; 88.4% in [11]; 103% in [12]. Also, the growth in test [13] is 106%; in [14], 94%; in [19], 109%; in [16], 119%; in test [17], 105%; in [18], 89.7%.

Regarding `Cc1ccc(S(=O)(=O)N/N=C\c2cc(Cl)ccc2O)cc1`, the growth was 99.7% in test [1]; 113% in test [2]; 101% in test [3]; 83.7% in test [4]; 88.4% in test [5]; 75.4% in test [6]. The growth was 73.9% in test [7]; 86.7% in test [8]; 74% in test [9]; 98.1% in test [10]; 82.3% in test [11]; 91.2% in test [12]. The growth in [13] is 82%; in test [15], 63.3%; in [19] it was 51%; in test [16], 115%; in [17], 91.3%; in test [18] it was 71%.
